# Assay results from PubChem BioAssay AID1159580 (chemical genetic matrix, 2015).
# About 2,000 (36%) of roughly 5,500 compounds were called active. About 18% were inconclusive and are not listed. The list shows a part of the results. A number with no mark means an inactive call. Rule as the data show it: active = normalized growth mostly below about 0.91 (no sharp cut-off); inconclusive = no clear call, values can overlap the other calls; inactive = mostly above about 0.92.
# Experiment: chemical genetic growth profiling, strain panel (AID 1159580);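 also: tested at 20 µM; growth read once vehicle control cultures reached saturation at 30 °C; 1 = growth at the plate median or of vehicle wells; lower values mean less growth of the strain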
# Conditions: growth OD
# [1] = S. cerevisiae deletion strains, locus YAL013W, strain DEP1, hits give low values
# [2] = S. cerevisiae deletion strains, locus YBR229C, strain ROT2, hits give low values
# [3] = S. cerevisiae deletion strains, locus YCL061C, strain MRC1, hits give low values
# [4] = S. cerevisiae deletion strains, locus YDL101C, strain DUN1, hits give low values
# [5] = S. cerevisiae deletion strains, locus YDR150W, strain NUM1, hits give low values
# [6] = S. cerevisiae deletion strains, locus YEL061C, strain CIN8, hits give low values
# [7] = S. cerevisiae deletion strains, locus YGR078C, strain PAC10, hits give low values
# [8] = S. cerevisiae deletion strains, locus YHR030C, strain SLT2, hits give low values
# [9] = S. cerevisiae deletion strains, locus YHR087W, strain rtc3, hits give low values
# [10] = S. cerevisiae deletion strains, locus YJL187C, strain SWE1, hits give low values
# [11] = S. cerevisiae deletion strains, locus YJR043C, strain POL32, hits give low values
# [12] = S. cerevisiae deletion strains, locus YJR075W, strain HOC1, hits give low values
# [13] = S. cerevisiae deletion strains, locus YLR039C, strain RIC1, hits give low values
# [14] = S. cerevisiae deletion strains, locus YLR058C, strain SHM2 (second series), hits give low values
# [15] = S. cerevisiae deletion strains, locus YLR085C, strain ARP6, hits give low values
# [16] = S. cerevisiae deletion strains, locus YLR262C, strain YPT6, hits give low values
# [17] = S. cerevisiae deletion strains, locus YML094W, strain GIM5, hits give low values
# [18] = S. cerevisiae deletion strains, locus YMR219W, strain ESC1, hits give low values
# [19] = S. cerevisiae deletion strains, locus YMR263W, strain SAP30, hits give low values
# [20] = S. cerevisiae deletion strains, locus YMR307W, strain GAS1, hits give low values
# [21] = S. cerevisiae deletion strains, locus YNL128W, strain TEP1, hits give low values
# [22] = S. cerevisiae deletion strains, locus YNL153C, strain GIM3, hits give low values
# [23] = S. cerevisiae deletion strains, locus YNL298W, strain CLA4 (second series), hits give low values
# [24] = S. cerevisiae deletion strains, locus YNL322C, strain KRE1, hits give low values
# [25] = S. cerevisiae deletion strains, locus YNR030W, strain Alg12, hits give low values
# [26] = S. cerevisiae deletion strains, locus YOL006C, strain TOP1, hits give low values
# [27] = S. cerevisiae deletion strains, locus YPL055C, strain LGE1, hits give low values
# [28] = S. cerevisiae deletion strains, locus YPL241C, strain CIN2, hits give low values
# [29] = S. cerevisiae deletion strains, locus YPR135W, strain CTF4, hits give low values
# [30] = S. cerevisiae deletion strains, locus YDL134C, strain PPH21, hits give low values
# [31] = S. cerevisiae deletion strains, locus YKL190W, strain CNB1, hits give low values
structure (smiles),measurement,setting,value
O=C(O)c1cnn(-c2ccccc2)c1C(F)(F)F,normalized growth,[1],1.01
same,normalized growth,[2],0.988
same,normalized growth,[3],0.995
same,normalized growth,[4],0.998
same,normalized growth,[5],1.02
same,normalized growth,[6],0.996
same,normalized growth,[7],0.99
same,normalized growth,[8],1.01
same,normalized growth,[9],0.98
same,normalized growth,[10],0.993
same,normalized growth,[11],0.992
same,normalized growth,[12],1.02
same,normalized growth,[13],1.03
same,normalized growth,[14],1.01
same,normalized growth,[15],1.05
same,normalized growth,[16],0.955
same,normalized growth,[17],1.02
same,normalized growth,[18],1
same,normalized growth,[19],0.989
same,normalized growth,[20],0.979
same,normalized growth,[21],1.01
same,normalized growth,[22],0.984
same,normalized growth,[23],1.01
same,normalized growth,[24],0.999
same,normalized growth,[25],1.01
same,normalized growth,[26],1.04
same,normalized growth,[27],1.04
same,normalized growth,[28],1.01
same,normalized growth,[29],1
N#Cc1cnn(-c2ccccc2)c1-n1cccc1,normalized growth,[1],0.976
same,normalized growth,[2],0.988
same,normalized growth,[3],0.959
same,normalized growth,[4],1.01
same,normalized growth,[30],0.999
same,normalized growth,[5],0.873
same,normalized growth,[6],1.02
same,normalized growth,[7],0.974
same,normalized growth,[8],0.626 (active)
same,normalized growth,[9],1.02
same,normalized growth,[10],0.976
same,normalized growth,[11],0.978
same,normalized growth,[12],0.988
same,normalized growth,[31],0.985
same,normalized growth,[13],0.859
same,normalized growth,[14],0.974
same,normalized growth,[15],0.933
same,normalized growth,[16],0.883
same,normalized growth,[17],0.984
same,normalized growth,[18],0.981
same,normalized growth,[19],0.964
same,normalized growth,[22],0.994
same,normalized growth,[23],0.967
same,normalized growth,[24],0.989
same,normalized growth,[25],0.956
same,normalized growth,[26],0.938
same,normalized growth,[27],0.969
same,normalized growth,[28],0.953
same,normalized growth,[29],0.82
CC1(O)/C=C/C=C(\CO)C2CC(C)(C)C2(O)CC1 (centres undefined),normalized growth,[1],1.02
same,normalized growth,"S. cerevisiae deletion strains, locus YBR021W, strain FUR4, hits give low values",1.02
same,normalized growth,[2],1.01
same,normalized growth,"S. cerevisiae deletion strains, locus YCL029C, strain bik1, hits give low values",1
same,normalized growth,"S. cerevisiae deletion strains, locus YDL035C, strain GPR1, hits give low values",1.01
same,normalized growth,"S. cerevisiae deletion strains, locus YDL074C, strain BRE1, hits give low values",1.03
same,normalized growth,[4],1.02
same,normalized growth,[30],1.02
same,normalized growth,"S. cerevisiae deletion strains, locus YDL185W, strain tfp1, hits give low values",1
same,normalized growth,"S. cerevisiae deletion strains, locus YDL192W, strain arf1, hits give low values",1
same,normalized growth,"S. cerevisiae deletion strains, locus YDR101C, strain arx1, hits give low values",0.976
same,normalized growth,[5],1.02
same,normalized growth,"S. cerevisiae deletion strains, locus YDR162C, strain NBP2, hits give low values",1.04
same,normalized growth,"S. cerevisiae deletion strains, locus YDR318W, strain mcm21, hits give low values",0.993
same,normalized growth,"S. cerevisiae deletion strains, locus YDR388W, hits give low values",0.998
same,normalized growth,"S. cerevisiae deletion strains, locus YDR502C, strain sam2, hits give low values",1.01
same,normalized growth,[6],1.01
same,normalized growth,"S. cerevisiae deletion strains, locus YER110C, hits give low values",0.998
same,normalized growth,"S. cerevisiae deletion strains, locus YER155C, strain BEM2, hits give low values",1
same,normalized growth,"S. cerevisiae deletion strains, locus YER167W, strain BCK2, hits give low values",1.02
same,normalized growth,"S. cerevisiae deletion strains, locus YGL078C, strain dbp3, hits give low values",1
same,normalized growth,"S. cerevisiae deletion strains, locus YGL086W, strain mad1, hits give low values",1
same,normalized growth,"S. cerevisiae deletion strains, locus YGL248W, strain PDE1, hits give low values",1.01
same,normalized growth,[7],1.02
same,normalized growth,"S. cerevisiae deletion strains, locus YGR135W, strain pre9, hits give low values",0.999
same,normalized growth,"S. cerevisiae deletion strains, locus YGR229C, strain SMI1, hits give low values",1.02
same,normalized growth,"S. cerevisiae deletion strains, locus YGR252W, strain gcn5, hits give low values",0.956
same,normalized growth,[8],1
same,normalized growth,"S. cerevisiae deletion strains, locus YHR079C, strain IRE1 (second series), hits give low values",1
same,normalized growth,"S. cerevisiae deletion strains, locus YHR094C, strain hxt1, hits give low values",1.01
same,normalized growth,"S. cerevisiae deletion strains, locus YHR129C, strain ARP1, hits give low values",1.01
same,normalized growth,"S. cerevisiae deletion strains, locus YHR200W, strain rpn10, hits give low values",1
same,normalized growth,"S. cerevisiae deletion strains, locus YIL066C, strain RNR3, hits give low values",1.01
same,normalized growth,"S. cerevisiae deletion strains, locus YIL073C, strain SPO22, hits give low values",1.02
same,normalized growth,"S. cerevisiae deletion strains, locus YIL125W, strain kgd1, hits give low values",0.998
same,normalized growth,"S. cerevisiae deletion strains, locus YIR030C, strain dcg1, hits give low values",1.01
same,normalized growth,"S. cerevisiae deletion strains, locus YJL095W, strain BCK1, hits give low values",1
same,normalized growth,"S. cerevisiae deletion strains, locus YJL134W, strain LCB3, hits give low values",1.01
same,normalized growth,"S. cerevisiae deletion strains, locus YJL168C, strain set2, hits give low values",1
same,normalized growth,"S. cerevisiae deletion strains, locus YJL187C, strain SWE1 (second series), hits give low values",1.02
same,normalized growth,[11],0.995
same,normalized growth,[12],1.01
same,normalized growth,"S. cerevisiae deletion strains, locus YKL009W, strain mrt4, hits give low values",0.991
same,normalized growth,"S. cerevisiae deletion strains, locus YKL068W, hits give low values",1.01
same,normalized growth,"S. cerevisiae deletion strains, locus YKL085W, strain MDH1 (second series), hits give low values",1.02
same,normalized growth,"S. cerevisiae deletion strains, locus YKL085W, strain MDH1, hits give low values",1.02
same,normalized growth,[31],1.01
same,normalized growth,"S. cerevisiae deletion strains, locus YKR001C, strain vps1, hits give low values",1
same,normalized growth,[13],0.977
same,normalized growth,"S. cerevisiae deletion strains, locus YLR058C, strain SHM2, hits give low values",1.01
same,normalized growth,"S. cerevisiae deletion strains, locus YLR102C, strain apc9, hits give low values",1
same,normalized growth,[16],1.05
same,normalized growth,"S. cerevisiae deletion strains, locus YLR268W, strain sec22, hits give low values",0.986
same,normalized growth,"S. cerevisiae deletion strains, locus YLR330W, strain CHS5, hits give low values",1.01
same,normalized growth,"S. cerevisiae deletion strains, locus YLR342W, strain FKS1 (second series), hits give low values",1.02
same,normalized growth,"S. cerevisiae deletion strains, locus YLR371W, strain rom2, hits give low values",1
same,normalized growth,"S. cerevisiae deletion strains, locus YLR418C, strain cdc73, hits give low values",0.989
same,normalized growth,"S. cerevisiae deletion strains, locus YML016C, strain PPZ1, hits give low values",1.01
same,normalized growth,"S. cerevisiae deletion strains, locus YML032C, strain rad52, hits give low values",0.979
same,normalized growth,"S. cerevisiae deletion strains, locus YML124C, strain tub3, hits give low values",1
same,normalized growth,"S. cerevisiae deletion strains, locus YMR078C, strain ctf18, hits give low values",1.01
same,normalized growth,"S. cerevisiae deletion strains, locus YMR223W, strain ubp8, hits give low values",0.994
same,normalized growth,[19],1.02
same,normalized growth,[20],1.02
same,normalized growth,"S. cerevisiae deletion strains, locus YNL067W, strain RPL9B, hits give low values",1.01
same,normalized growth,[21],1.03
same,normalized growth,[22],1.02
same,normalized growth,"S. cerevisiae deletion strains, locus YNL233W, strain BNI4, hits give low values",1.02
same,normalized growth,"S. cerevisiae deletion strains, locus YNL250W, strain rad50, hits give low values",1.02
same,normalized growth,"S. cerevisiae deletion strains, locus YNL271C, strain bni1, hits give low values",0.995
same,normalized growth,"S. cerevisiae deletion strains, locus YNL298W, strain CLA4, hits give low values",0.993
same,normalized growth,"S. cerevisiae deletion strains, locus YNL307C, strain MCK1, hits give low values",0.997
same,normalized growth,[24],1.02
same,normalized growth,"S. cerevisiae deletion strains, locus YNR052C, strain pop2, hits give low values",0.998
same,normalized growth,[26],1.06
same,normalized growth,"S. cerevisiae deletion strains, locus YOL012C, strain htz1",0.828
same,normalized growth,"S. cerevisiae deletion strains, locus YOL147C, strain pex11, hits give low values",1.01
same,normalized growth,"S. cerevisiae deletion strains, locus YOR061W, strain CKA2, hits give low values",1.02
same,normalized growth,"S. cerevisiae deletion strains, locus YOR069W, strain VPS5, hits give low values",1.01
same,normalized growth,"S. cerevisiae deletion strains, locus YOR136W, strain idh2, hits give low values",0.997
same,normalized growth,"S. cerevisiae deletion strains, locus YOR144C, strain elg1, hits give low values",0.999
same,normalized growth,"S. cerevisiae deletion strains, locus YOR184W, strain ser1, hits give low values",0.994
same,normalized growth,"S. cerevisiae deletion strains, locus YOR316C, strain cot1, hits give low values",1
same,normalized growth,[27],1.05
same,normalized growth,[28],1.02
same,normalized growth,"S. cerevisiae deletion strains, locus YPR119W, strain clb2, hits give low values",0.992
same,normalized growth,"S. cerevisiae deletion strains, locus YPR141C, strain kar3, hits give low values",1
same,normalized growth,"S. cerevisiae deletion strains, locus YPR163C, strain tif3, hits give low values",1
same,normalized growth,"S. cerevisiae deletion strains, locus YPR167C, strain met16, hits give low values",1.01
same,normalized growth,"S. cerevisiae deletion strains, strain wtn01, hits give low values",0.995
same,normalized growth,"S. cerevisiae strains, strain wild type, hits give low values",1.01
